Measurements: PubChem BioAssay (NCATS)
Records with an inconclusive call do not appear. The source made the active and inactive calls. The call rests on the fitted dose curve; in most records, active means well fitted curve in the direction sought with a large enough effect; inconclusive means small, poorly fitted or top-dose-only effect, or another doubt; inactive means no such curve, though single readings can be large; an effect the other way counts as inactive or inconclusive.

What follows are molecules tested against Aldehyde dehydrogenase, mitochondrial (Homo sapiens) (UniProt P05091) (assay: qHTS for Inhibitors of the Aldehyde Dehydrogenase Family (ALDH2) Primary screen (AID 2061308;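 further: plate controls were vehicle for no effect and reference inhibitor for full effect; nearly all actives have a fitted effect of over 55% in size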)). Conditions: ALDH2 enzyme inhibition qHTS, 1536-well; series mostly up to 56 µM; activity change, negative = inhibition: at the top concentration.

| Structure (SMILES) | activity change, negative = inhibition | Potency |
| --- | --- | --- |
| Cc1ccc(-c2cc(C(=O)Nc3ccccc3)c3ccccc3n2)cc1C | 7.66% (inactive) |  |
| CC(C)N1CCc2c(-c3nc4ccccc4s3)csc2C1 | 11.4% (inactive) |  |
| Cc1cc2c(s1)c1cnn(Cc3c(F)c(F)c(C)c(F)c3F)c(=O)c1n2C | 2.4% (inactive) |  |
| Cc1ccc(S(=O)(=O)Nc2ccccc2C(=O)Nc2nc(-c3ccccc3)c(Br)s2)cc1 | -12.9% (inactive) |  |
| O=c1c2ccc([N+](=O)[O-])cc2nc2sc(Nc3ccc4c(c3)CCC4)nn12 | 2.88% (inactive) |  |
| COC1CC(=O)C23C(=O)NC(CC(C)C)C2C(C)C(C)=CC3/C=C(\C)CCC1O (stereo not given) | 0.0237% [at 28 µM] (inactive) |  |
| Cc1ccnc(C(=S)N2CCN(c3cccc(C(F)(F)F)c3)CC2)c1 | -14.1% (inactive) |  |
| N#Cc1cccc(S(=O)(=O)Nc2cnccc2C(=O)Nc2nc(-c3ccccc3)cs2)c1 | 5.97% (inactive) |  |
| COc1cc2c(NC3CCN(C(C)C)CC3)nc(N3CCC(F)(F)CC3)nc2cc1OCCCN1CCCC1 | 33.6% (inactive) |  |
| O=C(Nc1cccc2c1cnn2-c1ccc(F)cc1)c1ccccn1 | -10.8% (inactive) |  |
| CCn1cnc2c(NCCc3cccnc3)nc(C#N)nc21 | 5.03% (inactive) |  |
| O=C(CNC(=O)c1ccccc1)OC(C(=O)Nc1ccc2c(c1)OCO2)c1ccccc1 (stereo not given) | 5.45% (inactive) |  |
| COCCN(CCOC)c1nc(C)nc2c1nc(-c1ccccc1)n2CC1CCN(C)CC1 | 14.7% (inactive) |  |
| CCN(C)c1ncnc2ccc(-c3ccc4c(c3)OCO4)cc12 | 17.5% (inactive) |  |
| O=C(Nc1ccc2ccccc2c1)Nc1nnc(C2CCCCC2)s1 | -1% (inactive) |  |
| O=C1CCCC2=C1C(c1cccc(F)c1)N=C(Nc1nc3ccccc3o1)N2 (stereo not given) | 4.01% (inactive) |  |
| Cc1sc(NC(=O)Cc2ccc3c(c2)OCO3)nc1-c1ccc2c(c1)CCN2C(=O)c1ccccc1Cl | -4.31% (inactive) |  |
| O=[S+]([O-])(c1ccc2ncsc2c1)N1CCN([S+](=O)([O-])c2c(F)cccc2F)CC1 | -17% (inactive) |  |
| N#Cc1c(-c2cc(C(F)(F)F)cc(C(F)(F)F)c2)no[n+]1[O-] | 4.98% (inactive) |  |
| c1nc(NCCCN2CCCCC2)c2cc(-c3ccc4c(c3)OCO4)ccc2n1 | 0.768% (inactive) |  |

| Structure (SMILES) | activity change, negative = inhibition | Potency |
| --- | --- | --- |
| COc1cc(O)c(C(CC(=O)N2CCC(C)CC2)c2ccc3c(c2)OCO3)c(OC)c1 (stereo not given) | -11.9% (inactive) |  |
| O=C1c2ccc(Nc3ccc(F)cc3F)cc2CCc2ccc(OCC(O)CO)cc21 (stereo not given) | 0.354% (inactive) |  |
| Cc1cccc(C)c1-n1c(SCC(=O)Nc2ccc(C(=O)O)cc2)nnc1-c1ccc([S+](=O)([O-])N2CCCC2)cc1 | -14.1% (inactive) |  |
| CCC(=O)NC(c1cccs1)c1cc(Br)c2cccnc2c1O (stereo not given) | 3.91% (inactive) |  |
| Cc1cccc(CNc2ncnc3ccc(-c4cccc(C)c4)cc23)c1 | -1.8% (inactive) |  |
| COc1cccc(CNc2ccc(S(=O)(=O)Nc3nccs3)cc2)c1O |  | inactive |
| N#Cc1ccc(CSc2nc3ncc(Br)cc3[nH]2)cc1 | 20% (inactive) |  |
| CCCCCn1ncc2c3sc(C)cc3n(C)c2c1=O | 7.31% (inactive) |  |
| CC(=O)Nc1sc2c(c1C(=O)O)CCNC2 | -2.07% (inactive) |  |
| O=C(O)c1ccnc2c(O)cccc12 | -7.77% (inactive) |  |
| O=C(Nc1ccc2ccccc2c1)Nc1nnc(-c2ccncc2)s1 | 12.1% (inactive) |  |
| O=C(Nc1ccc(S(=O)(=O)Nc2nccs2)cc1)c1cc(-c2ccccc2)nc2ccccc12 | 0.117% (inactive) |  |
| CC(=O)Nc1sc2c(c1Br)CCNC2 | 6.35% (inactive) |  |
| O=C(Cc1ccc(Cl)c(Cl)c1)Nc1ccc([S+](=O)([O-])Nc2ncn[nH]2)cc1 | -7.77% (inactive) |  |
| Nc1ncnc2c1C(c1ccccc1)c1c(ccc3ccccc13)O2 (stereo not given) | 3.84% (inactive) |  |
| Cc1ccc(-c2cc(C(=O)NCC[S+](=O)([O-])O)c3ccccc3n2)cc1C | -23.2% (inactive) |  |
| Cc1cccc(-n2cnc3cc(C(=O)N4CC(C)CC(C)C4)ccc32)c1 (stereo not given) | -1.51% (inactive) |  |
| O=C1CCCC2=C1C1(CCCC1)N=C(Nc1nc3cc4ccccc4cc3o1)N2 | -4.21% (inactive) |  |
| COc1ccc2cc3c(NC(=O)c4ccco4)nn(C)c3nc2c1 | -18% (inactive) |  |
| O=C(Nc1nc(-c2ccccc2)cs1)c1ccncc1NS(=O)(=O)c1cccs1 | -8.5% (inactive) |  |

Each molecule was assayed against Retinaldehyde dehydrogenase 3 (Homo sapiens) (UniProt P47895) (assay: qHTS for Inhibitors of the Aldehyde Dehydrogenase Family (ALDH1A3) Primary screen (AID 2061315;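 further: plate controls were DMSO vehicle for no effect and reference inhibitor for full effect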)). Conditions: ALDH inhibition qHTS; series mostly up to 56 µM; activity change, negative = inhibition: at the top concentration.

| Structure (SMILES) | activity change, negative = inhibition | Potency |
| --- | --- | --- |
| Cc1ccc(-c2cc(C(=O)Nc3ccccc3)c3ccccc3n2)cc1C | 9.42% (inactive) |  |
| CC(C)N1CCc2c(-c3nc4ccccc4s3)csc2C1 | 7.47% (inactive) |  |
| Cc1cc2c(s1)c1cnn(Cc3c(F)c(F)c(C)c(F)c3F)c(=O)c1n2C | 4.03% (inactive) |  |
| Cc1ccc(S(=O)(=O)Nc2ccccc2C(=O)Nc2nc(-c3ccccc3)c(Br)s2)cc1 | -1.8% (inactive) |  |
| O=c1c2ccc([N+](=O)[O-])cc2nc2sc(Nc3ccc4c(c3)CCC4)nn12 | -14.6% (inactive) |  |
| COC1CC(=O)C23C(=O)NC(CC(C)C)C2C(C)C(C)=CC3/C=C(\C)CCC1O (stereo not given) | 1.24% [at 28 µM] (inactive) |  |
| Cc1ccnc(C(=S)N2CCN(c3cccc(C(F)(F)F)c3)CC2)c1 | 10.5% (inactive) |  |
| N#Cc1cccc(S(=O)(=O)Nc2cnccc2C(=O)Nc2nc(-c3ccccc3)cs2)c1 | -6.5% (inactive) |  |
| COc1cc2c(NC3CCN(C(C)C)CC3)nc(N3CCC(F)(F)CC3)nc2cc1OCCCN1CCCC1 | -16.1% (inactive) |  |
| O=C(Nc1cccc2c1cnn2-c1ccc(F)cc1)c1ccccn1 | 2.3% (inactive) |  |
| CCn1cnc2c(NCCc3cccnc3)nc(C#N)nc21 | -5.31% (inactive) |  |
| O=C(CNC(=O)c1ccccc1)OC(C(=O)Nc1ccc2c(c1)OCO2)c1ccccc1 (stereo not given) | 15.3% (inactive) |  |
| COCCN(CCOC)c1nc(C)nc2c1nc(-c1ccccc1)n2CC1CCN(C)CC1 | 20.7% (inactive) |  |
| CCN(C)c1ncnc2ccc(-c3ccc4c(c3)OCO4)cc12 | 5.92% (inactive) |  |
| O=C(Nc1ccc2ccccc2c1)Nc1nnc(C2CCCCC2)s1 | -0.747% (inactive) |  |
| O=C1CCCC2=C1C(c1cccc(F)c1)N=C(Nc1nc3ccccc3o1)N2 (stereo not given) | 25.9% (inactive) |  |
| Cc1sc(NC(=O)Cc2ccc3c(c2)OCO3)nc1-c1ccc2c(c1)CCN2C(=O)c1ccccc1Cl | 3.89% (inactive) |  |
| O=[S+]([O-])(c1ccc2ncsc2c1)N1CCN([S+](=O)([O-])c2c(F)cccc2F)CC1 | -1.76% (inactive) |  |
| N#Cc1c(-c2cc(C(F)(F)F)cc(C(F)(F)F)c2)no[n+]1[O-] | -5.15% (inactive) |  |
| c1nc(NCCCN2CCCCC2)c2cc(-c3ccc4c(c3)OCO4)ccc2n1 | -13.4% (inactive) |  |

| Structure (SMILES) | activity change, negative = inhibition | Potency |
| --- | --- | --- |
| COc1cc(O)c(C(CC(=O)N2CCC(C)CC2)c2ccc3c(c2)OCO3)c(OC)c1 (stereo not given) | 11.5% (inactive) |  |
| O=C1c2ccc(Nc3ccc(F)cc3F)cc2CCc2ccc(OCC(O)CO)cc21 (stereo not given) | -26% (inactive) |  |
| Cc1cccc(C)c1-n1c(SCC(=O)Nc2ccc(C(=O)O)cc2)nnc1-c1ccc([S+](=O)([O-])N2CCCC2)cc1 | 7.85% (inactive) |  |
| CCC(=O)NC(c1cccs1)c1cc(Br)c2cccnc2c1O (stereo not given) | 14% (inactive) |  |
| Cc1cccc(CNc2ncnc3ccc(-c4cccc(C)c4)cc23)c1 | 11.1% (inactive) |  |
| COc1cccc(CNc2ccc(S(=O)(=O)Nc3nccs3)cc2)c1O |  | inactive |
| N#Cc1ccc(CSc2nc3ncc(Br)cc3[nH]2)cc1 | 8.15% (inactive) |  |
| CCCCCn1ncc2c3sc(C)cc3n(C)c2c1=O | -2.24% (inactive) |  |
| CC(=O)Nc1sc2c(c1C(=O)O)CCNC2 | -14.6% (inactive) |  |
| O=C(O)c1ccnc2c(O)cccc12 | 17.9% (inactive) |  |
| O=C(Nc1ccc2ccccc2c1)Nc1nnc(-c2ccncc2)s1 | 3.14% (inactive) |  |
| O=C(Nc1ccc(S(=O)(=O)Nc2nccs2)cc1)c1cc(-c2ccccc2)nc2ccccc12 | 23.8% (inactive) |  |
| CC(=O)Nc1sc2c(c1Br)CCNC2 | -10.3% (inactive) |  |
| O=C(Cc1ccc(Cl)c(Cl)c1)Nc1ccc([S+](=O)([O-])Nc2ncn[nH]2)cc1 | -1.69% (inactive) |  |
| Nc1ncnc2c1C(c1ccccc1)c1c(ccc3ccccc13)O2 (stereo not given) | 16.7% (inactive) |  |
| Cc1ccc(-c2cc(C(=O)NCC[S+](=O)([O-])O)c3ccccc3n2)cc1C | -10.9% (inactive) |  |
| Cc1cccc(-n2cnc3cc(C(=O)N4CC(C)CC(C)C4)ccc32)c1 (stereo not given) | -4.49% (inactive) |  |
| O=C1CCCC2=C1C1(CCCC1)N=C(Nc1nc3cc4ccccc4cc3o1)N2 | -22.9% (inactive) |  |
| COc1ccc2cc3c(NC(=O)c4ccco4)nn(C)c3nc2c1 | 0.41% (inactive) |  |
| O=C(Nc1nc(-c2ccccc2)cs1)c1ccncc1NS(=O)(=O)c1cccs1 | 4.54% (inactive) |  |
